Screening data (PubChem BioAssay)
Shown are actives, neighbours in structure and some others; about 1.9% of the full set was active somewhere.
FUS suppressor: FUS proteinopathy suppression in yeast | Potency, µM (series often up to 76.6 µM), hits mostly activators | hit rate 0.24% among 390,000 | S. cerevisiae FUS-expressing, growth rescue, OD600, 24 h;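 note: potency is the fitted concentration of half-maximal effect; plate controls were DMSO vehicle for no effect and reference control for full effect; nearly all actives have a fitted effect of over 55% in size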
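S. cerevisiae expressing FUS from galactose induction served as the toxicity model. Growth after 24hr at 30C, read as absorbance at 600 nm, indicates suppression of toxicity; compounds dosed at several concentrations.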
LDHA block: inhibitors of human lactate dehydrogenase A. hit rate 0.15% among 480,000. purified LDHA, NADH/diaphorase-resazurin fluorescence; hits give low values. P00338. activity change, % (values are at about 110 or 230 µM); in the data active = activity change below about -30%; inconclusive = mostly about -25% to -30%;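 note: plate controls were DMSO wells for no effect and wells without enzyme for full effect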
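Resorufin fluorescence (ex540/em590), read at 0 and 20 min after diaphorase/resazurin addition, reports the NADH left after a 5 min room-temperature reaction of 2 nM human LDH5 with 0.06 mM NADH and 0.2 mM pyruvate.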
TDP43 rescue: rescues yeast growth from TDP-43 toxicity. TDP-43 expressing yeast growth rescue, BacTiter-Glo, 24 h. Potency, µM (titrated, usually from 46.1 µM), for the others: at the highest dose growth rescue (activation), hits mostly activators. hit rate 1.8% among 410,000; note: potency is the fitted concentration of half-maximal effect; % of control where 0% means no effect; nearly all actives have a fitted effect of over 50% in size
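Yeast cells expressing TDP-43 under galactose induction are exposed to compounds for 24 hr at 30 deg C. BacTiter-Glo luminescence measures growth, so protective compounds score as activators.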
PTHR1 agonist: PTHR1 (human) receptor agonism | AID 743266 | HEK293 GP2 PTHR1 cells, GloSensor cAMP luminescence, 1 h | hit rate 0.075% among 410,000 | Potency, µM (highest dose often 115 µM), for inactives: at the highest dose activation, most hits filed as activators; note: potency is the fitted concentration of half-maximal effect; nearly all actives have a fitted effect of over 55% in size
Target sequence (Q03431 whole entry, looked up): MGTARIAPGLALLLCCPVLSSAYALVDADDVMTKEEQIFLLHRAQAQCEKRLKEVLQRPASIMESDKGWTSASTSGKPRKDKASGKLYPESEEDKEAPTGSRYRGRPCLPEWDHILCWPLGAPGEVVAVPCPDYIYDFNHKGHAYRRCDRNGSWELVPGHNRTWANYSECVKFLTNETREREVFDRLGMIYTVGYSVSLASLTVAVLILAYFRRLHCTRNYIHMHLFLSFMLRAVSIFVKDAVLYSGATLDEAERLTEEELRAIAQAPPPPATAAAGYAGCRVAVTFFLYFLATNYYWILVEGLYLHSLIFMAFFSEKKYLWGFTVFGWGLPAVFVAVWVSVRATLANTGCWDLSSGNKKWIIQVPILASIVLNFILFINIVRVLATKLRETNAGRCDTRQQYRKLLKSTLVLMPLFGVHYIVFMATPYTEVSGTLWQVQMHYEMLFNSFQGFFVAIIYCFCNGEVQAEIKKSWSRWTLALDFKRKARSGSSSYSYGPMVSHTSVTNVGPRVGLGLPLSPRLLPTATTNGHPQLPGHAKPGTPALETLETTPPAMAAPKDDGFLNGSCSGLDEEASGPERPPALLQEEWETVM
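HEK-293-derived GP2 cells expressing PTHR1 and a GloSensor cAMP reporter, 3,000/well, plated overnight, given luciferin plus IBMX (each 0.5 mM as added) for 1 h at 37 °C, then compound for 1 h at 37 °C. Luminescence was read after 15 min at room temperature.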
aSyn yeast inh: rescues yeast growth from alpha-synuclein toxicity; hit rate 0.14% among 370,000; Potency, µM (highest dose often 46.1 µM), for inactives: at the top dose growth rescue (activation), most hits filed as activators; Yeast expressing alpha-synuclein, growth rescue, BacTiter-Glo, 24 h; AID 652106; note: potency is the fitted concentration of half-maximal effect; % of control where 0% means no effect; nearly all actives have a fitted effect of over 65% in size
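Readout is rescue of growth in alpha-synuclein-expressing yeast, so inhibitors of toxicity appear as activators. Growth after 24 hr at 30 deg C in galactose medium is quantified by luminescence.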
Abeta rescue: restores growth of yeast expressing A-beta42 peptide; yeast expressing A-beta42, growth rescue, OD600, 48 h; response scale: 0% DMSO, 100% iron-clioquinol control; Potency, µM (highest dose often 46.1 µM), most hits filed as activators; hit rate 0.063% among 410,000; note: potency is the fitted concentration of half-maximal effect; nearly all actives have a fitted effect of over 55% in size
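Growth rescue measured by 600 nm absorbance after 48 h yeast culture at 30 C with compound. Values normalized between DMSO and an equimolar ferric chloride plus clioquinol control.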
Starred values were filed as active, the others as inactive; i = inactive; ? = inconclusive; . = no result shown; [ ] = remark or other dose. Unless noted, calls come from the whole dose curve; as a rule, active = well fitted curve in the direction sought with a large enough effect; inconclusive = small, poorly fitted or top-dose-only effect, or another doubt; inactive = no such curve, though single readings can be large; an effect the other way counts as inactive or inconclusive.

SMILES | FUS suppressor | LDHA block | TDP43 rescue | PTHR1 agonist | aSyn yeast inh | Abeta rescue
Cc1cccc(OCC(=O)Nc2ccc3c(c2)OCCO3)c1 | i | -3 | 18µM* | -15% | -2% | i
COc1ccc2[nH]c3c(c2c1)CCN1C(=O)C(CC(=O)NCC24CC5CC(CC(C5)C2)C4)C[C@H](C(=O)N2CCOCC2)[C@@]31C (stereo not given in full) | i | 3 | 18% | -14% | 0% | i
COc1ccc(CC(=O)c2ccc(O)cc2O)cc1 | i | -1 | 13µM* | -22% | -4% | i
CCCCN1C(=O)c2ccc(C(=O)OCc3csc(Nc4ccc(C)cc4)n3)cc2C1=O | . | 6 | . | . | . | .
COc1cccc(OC)c1NC(=O)CN1CCN(C)CC1 | i | -32* | -18% | i | -8% | i
COc1ccccc1N1CCN(CCN2C(=O)CC(=C3c4ccccc4-c4ccccc43)C2=O)CC1 | 16µM* | 2 | 3% | i | -12% | i
C/C(=N\Nc1cc(C)nc(-c2ccccc2O)n1)c1ccccc1O | i | 0 | 11µM* | -13% | -9% | i
O=C(CN1CCCCCC1)N1c2ccccc2Sc2ccccc21 | i | -7 | -14% | 3% | 3% | i
O=[N+]([O-])c1ccccc1C=C(c1ccccc1)c1ccccc1 | . | 6 | . | . | . | .
CCCOc1cc(C)c(Cl)cc1S(=O)(=O)N1CCCCC1C (stereo not given) | . | 5 | . | . | . | .
COc1ccc(Br)cc1CN1CCCCCCC1 | i | -30* | -18% | i | 2% | i
C[C@H]1CN([C@@H](C)CO)C(=O)CCCn2cc(nn2)CO[C@@H]1CN(C)S(=O)(=O)c1ccc2c(c1)OCCCO2 | i | -8 | 2% | -10% | 2% | i
O=C(Nc1cccc(-c2nc3ccccc3s2)c1)[C@@H]1CCCN1C(=O)c1cccs1 | . | 9 | . | . | . | .
CC1=C(C(=O)Nc2ccc([N+](=O)[O-])cc2)C(c2cccc(C(F)(F)F)c2)NC(=S)N1c1ccccc1 (stereo not given) | 10µM* | -4 | 0% | -22% | -3% | i
O=S(=O)(c1ccc(F)cc1)N1CCN(Cc2coc(-c3cccs3)n2)CC1 | . | -1 | . | . | . | .
Nc1nc(SCC(=O)N2N=C3/C(=C\c4ccco4)CCCC3C2c2ccco2)n[nH]1 (stereo not given) | 32µM* | -5 | -8% | i | 10% | i
O=C(Nc1nccs1)c1ccc(COc2ccccc2Cl)o1 | i | -5 | 7.1µM* | -5% | -3% | i
O=C1C=Cc2cccc3ccc(O)c1c23 | i | 12 | -48% | -16% | 35µM* | i
CC1(Cc2ccc(F)cc2)C(=O)Nc2c(Cl)ccc(Cl)c21 (stereo not given) | i | 1 | 26% | -16% | 11µM* | i
CC(=O)c1ccc(NC(=O)[C@@]2(CC(=O)O)CC(c3ccc(F)cc3)=NO2)cc1 | . | 7 | . | . | . | .
Cc1ccc(C)c(S(=O)(=O)c2c(C)cc(C)nc2Cl)c1 | i | -6 | 11µM* | -49% | 3% | i
COc1ccccc1NC(=O)c1nn(C)c(=O)c2ccccc12 | . | 0 | . | . | . | .
O=C(O)C1C2CCC(CC2)C1C(=O)N1CCN(Cc2ccc(F)cc2)CC1 (stereo not given) | i | -11 | 20µM* | -18% | 5% | i
O=C(c1cc2cc(Br)ccc2o1)c1ccccc1F | . | 12 | . | . | . | .
c1ccc(Sc2ncnc3c2oc2ccccc23)cc1 | i | 3 | 13µM* | -37% | -1% | i
SMILES | FUS suppressor | LDHA block | TDP43 rescue | PTHR1 agonist | aSyn yeast inh | Abeta rescue
O=C1CC(N2CCN(S(=O)(=O)c3ccccc3F)CC2)C(=O)N1c1ccccc1F (stereo not given) | i | -35* | 7% | i | 1%[1.84 µM] | i
O=C(O)/C=C/c1cccc(I)c1 | . | 1 | . | . | . | .
OC(CNCC(c1ccco1)N1CCCCC1)c1ccccc1 (stereo not given) | i | -31* | 11% | i | -6% | i
Cc1ccc(S(=O)(=O)C(CNS(=O)(=O)c2ccc(F)c(C)c2)c2cccs2)cc1 (stereo not given) | i | -4 | ? | -15% | . | i
CC(=O)Nc1ccc(NC(=O)C2CCN(c3ccc(C(F)(F)F)cn3)CC2)cc1 | i | -4 | -11% | -7% | -8% | i
O=C(/C=C/C(Cl)(Cl)Cl)Nc1ccc(Cl)cc1 | . | -2 | ? | -28% | -25% | i
CCOc1cccc(NC(=O)C2CC(=O)N(C)C(=Nc3ccc(OC)cc3)S2)c1 (stereo not given) | i | -6 | 22% | i | 5% | i
O=C(CN1CCN(c2cnn(-c3ccccc3)c(=O)c2Cl)CC1)Nc1ccc2c(c1)CCC2 | . | 4 | . | . | . | .
COc1ccc(CN2C(=O)c3cccnc3C2=O)cc1S(=O)(=O)N(C)Cc1ccco1 | i | -2 | 4% | -27% | 1% | i
O=C1OCCN1C(=O)[C@H]1[C@H](c2ccc(Cl)cc2)C(c2ccc(F)cc2)=NN1c1ccc(Br)cc1 | ? | -3 | -23% | -6% | 10µM* | i
OCCC#Cc1c(-c2ccsc2)sc2ccccc12 | i | -3 | ? | -7% | -40% | i
Cc1nc([N+](=O)[O-])c(Br)n1CC(=O)c1ccc(Br)cc1 | i | -2 | 11µM* | i | 7% | i
N#Cc1c(N2CCSCC2)nsc1-c1ccccc1Cl | i | -7 | 10µM* | -33% | -14% | i
COc1ccc(Cl)cc1NC(=O)CNCc1cccs1 | i | -20 | 8% | -34% | 1% | i
Cc1cc(C)n(-c2ccc(C(=O)N3CCc4ccccc43)cc2)n1 | i | -5 | 11µM* | -40% | -3% | i
Cc1cccc(N2CCN(C(=O)/C=C/c3cccs3)CC2C)c1 (stereo not given) | i | 1 | . | -35% | 12% | ?
CCNC(=O)NC(=O)C(C)N(C)Cc1cccs1 (stereo not given) | . | -7 | . | . | . | .
CCc1cc(C(=O)Cc2cnn(-c3ccccc3)c2)c(O)cc1O | i | -3 | 7% | -13%[57.5 µM] | -1% | i
CCCn1c(-c2cccc(Br)c2)nc2ccccc21 | i | -5 | 26% | -71% | . | i
O=C(NCCc1ccc2c(c1)OCCO2)c1ccccc1NS(=O)(=O)c1cccs1 | . | 5 | . | . | . | .
COc1ccc(Oc2coc3cc(OCc4ccccc4F)ccc3c2=O)cc1 | . | 1 | . | . | . | .
CC(=O)C1=CCC(c2ccccc2)N(S(=O)(=O)c2ccccc2)C1 (stereo not given) | i | -2 | 24% | -57% | 9% | i
CCc1ccc(NC(=S)N(Cc2ccccc2)Cc2ccccn2)cc1 | i | 1 | ? | -34% | -9% | 13µM*
Cc1ccc(-c2nnn(CC(=O)N(CC3CCCO3)C(C(=O)NC3CCCC3)c3ccc(O)cc3)n2)o1 (stereo not given) | 28µM* | -8 | -8% | i | -4% | i
CCCCn1c(=O)[nH]c(=O)c2c1nc(COC(=O)/C=C/c1ccc(OC)c(OC)c1)n2CC | . | 2 | . | . | . | .
CC(=O)c1cccc(NC(=O)CSc2nc3c(-c4ccccc4)c[nH]c3c(=O)n2C2CC2)c1 | . | 7 | . | . | . | .
